In PubChem BioAssay (Tox21):
Results filed as inconclusive are left out. A call without a number means that no potency is given here. Calls of active or inactive are those of the source. Unless noted, calls come from the whole dose curve; as a rule, active = well fitted curve in the direction sought with a large enough effect in the repeat runs; inconclusive = weak or mixed curves; inactive = no such curve, though single readings can be large; an effect the other way counts as inactive or inconclusive.

Experiments:
[1] = target: Aryl hydrocarbon receptor (Homo sapiens) (UniProt P35869); experiment: qHTS assay to identify small molecule that activate the aryl hydrocarbon receptor (AhR) signaling pathway (AID 743085); note: nearly all actives have a fitted effect of over 15% in size; note: potency is the fitted concentration of half-maximal effect;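 for activation: HG2L7.5c1 human HepG2 liver cells with stably integrated DRE-driven firefly reporter; series mostly up to about 70 µM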
Aryl hydrocarbon receptor (Homo sapiens), sequence (P35869 whole entry, looked up): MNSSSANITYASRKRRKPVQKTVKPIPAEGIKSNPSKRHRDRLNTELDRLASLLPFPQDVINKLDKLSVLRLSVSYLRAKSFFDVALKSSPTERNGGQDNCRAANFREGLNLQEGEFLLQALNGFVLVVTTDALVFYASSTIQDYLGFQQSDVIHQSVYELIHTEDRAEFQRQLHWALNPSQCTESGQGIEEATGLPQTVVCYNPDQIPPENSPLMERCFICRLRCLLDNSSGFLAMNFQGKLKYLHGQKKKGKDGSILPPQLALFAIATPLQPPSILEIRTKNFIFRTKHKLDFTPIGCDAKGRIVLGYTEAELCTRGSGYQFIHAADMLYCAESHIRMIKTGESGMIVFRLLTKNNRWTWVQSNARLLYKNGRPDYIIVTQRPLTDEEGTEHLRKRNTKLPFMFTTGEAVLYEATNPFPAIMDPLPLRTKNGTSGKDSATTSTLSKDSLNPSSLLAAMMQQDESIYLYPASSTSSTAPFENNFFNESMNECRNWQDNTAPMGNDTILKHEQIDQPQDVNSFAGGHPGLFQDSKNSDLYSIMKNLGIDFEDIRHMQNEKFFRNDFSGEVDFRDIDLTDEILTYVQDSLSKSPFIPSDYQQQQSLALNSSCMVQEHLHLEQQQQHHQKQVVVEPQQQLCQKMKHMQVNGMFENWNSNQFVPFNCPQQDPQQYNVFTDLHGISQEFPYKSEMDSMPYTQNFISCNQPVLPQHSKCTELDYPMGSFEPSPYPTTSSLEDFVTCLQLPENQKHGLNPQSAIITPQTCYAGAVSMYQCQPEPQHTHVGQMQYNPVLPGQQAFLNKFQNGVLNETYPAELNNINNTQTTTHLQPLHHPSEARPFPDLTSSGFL
Procedure, shortened: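 AhR agonist activity is inferred from enhanced light output of a DRE-controlled firefly luciferase reporter in HepG2 cells, measured with ONE-Glo following 24 h treatment at 37C.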

[2] = qHTS assay to identify small molecule that activate the aryl hydrocarbon receptor (AhR) signaling pathway - cell viability counter screen (AID 743086);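 note: HepG2 liver cells carrying the AhR DRE luciferase reporter; series mostly up to about 70 µM; nearly all actives have a fitted effect of over 45% in size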
Procedure, shortened: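 HepG2-AhR-luc (HG2L7.5c1) cells, 4000/well, treated 24 h at 37 C with compound; viability measured as CellTiter-Fluor fluorescence after 30 min in the same wells as the luciferase read.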

[3] = target: Peroxisome proliferator-activated receptor gamma (Homo sapiens) (UniProt P37231); experiment: qHTS assay to identify small molecule agonists of the peroxisome proliferator-activated receptor gamma (PPARg) signaling pathway (AID 743094; active = well fitted activation curve with a large enough effect in the signal ratio in the repeat runs, not every such curve was filed as active; the % refers to the signal ratio)
Peroxisome proliferator-activated receptor gamma (Homo sapiens), sequence (P37231 whole entry, looked up): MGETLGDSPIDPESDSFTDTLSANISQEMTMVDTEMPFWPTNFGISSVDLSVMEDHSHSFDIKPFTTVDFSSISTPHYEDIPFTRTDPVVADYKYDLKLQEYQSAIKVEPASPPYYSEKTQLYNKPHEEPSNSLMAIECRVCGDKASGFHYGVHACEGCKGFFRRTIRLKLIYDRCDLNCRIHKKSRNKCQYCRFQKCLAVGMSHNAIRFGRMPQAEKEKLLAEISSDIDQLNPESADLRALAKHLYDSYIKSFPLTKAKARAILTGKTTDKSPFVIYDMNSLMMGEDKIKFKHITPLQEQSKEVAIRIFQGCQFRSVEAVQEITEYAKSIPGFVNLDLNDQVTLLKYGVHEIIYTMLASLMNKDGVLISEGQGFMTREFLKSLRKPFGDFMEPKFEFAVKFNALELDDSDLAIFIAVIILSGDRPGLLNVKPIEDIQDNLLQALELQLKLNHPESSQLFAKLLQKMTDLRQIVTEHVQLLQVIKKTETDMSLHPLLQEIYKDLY
Procedure, shortened: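 GeneBLAzer PPARg UAS-bla HEK293H cells carrying a stably integrated beta-lactamase reporter were pre-incubated 5 h at 37C, then exposed to compounds in DMSO for 17 h at 37C; LiveBLAzer B/G FRET substrate was added for 1 h at room temperature and fluorescence read.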

[4] = target: Peroxisome proliferator-activated receptor gamma (Homo sapiens) (UniProt P37231); experiment: qHTS assay to identify small molecule antagonists of the peroxisome proliferator-activated receptor gamma (PPARg) signaling pathway (AID 743191; calls by dose curve; note: series mostly up to about 63 µM; nearly all actives have a fitted effect of over 30% in size)
Procedure, shortened: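 GeneBLAzer PPARg UAS-bla HEK293H cells, 5 h post-plating, exposed to compounds 17 h at 37C. LiveBLAzer B/G FRET substrate added for 1 h at room temperature; beta-lactamase reporter read by fluorescence intensity.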

[5] = qHTS assay to identify small molecule antagonists of the peroxisome proliferator-activated receptor gamma (PPARg) signaling pathway - cell viability counter screen (AID 743194); note: nearly all actives have a fitted effect of over 55% in size
Procedure, shortened: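 Cytotoxicity counter screen in PPARg-bla HEK293H cells, same wells as reporter assay. Compounds plus 50 nM rosiglitazone (final) for 17 h at 37 C, then viability read by CellTiter-Glo luminescence.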

[6] = qHTS assay for small molecule agonists of the antioxidant response element (ARE) signaling pathway (AID 743202; active = well fitted activation curve with a large enough effect in the signal ratio in the repeat runs, not every such curve was filed as active; the % refers to the signal ratio)
Procedure, shortened: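 Agonist mode reporter screen: HepG2 cells with ARE-controlled beta-lactamase are incubated with test compounds for 16 h at 37 C, and beta-lactamase activity is measured as fluorescence of cleaved B/G FRET substrate.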

[7] = qHTS assay for small molecule agonists of the antioxidant response element (ARE) signaling pathway - cell viability counter screen (AID 743203; calls by dose curve; note: nearly all actives have a fitted effect of over 55% in size)
Procedure, shortened: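 CellSensor ARE-bla HepG2 cells, 2,000 per well, rested 5 hrs at 37C/5% CO2, then exposed to compound in DMSO for 16 hrs; viability read as CellTiter-Glo luminescence after 30 min at room temperature, in the reporter wells.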

[8] = qHTS assay for small molecule activators of the heat shock response signaling pathway - cell viability counter screen (AID 743209); note: nearly all actives have a fitted effect of over 50% in size
Procedure, shortened: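 CellSensor HSE-bla HeLa cells, plated overnight at 37 C/5% CO2, were exposed to compounds in DMSO for 5 h at 37 C. Viability was then read in the same wells by CellTiter-Glo luminescence after 30 min at room temperature.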

[9] = qHTS assay for small molecule activators of the heat shock response signaling pathway (AID 743210; active = well fitted activation curve with a large enough effect in the signal ratio in the repeat runs, with a control signal flat, not every such curve was filed as active; the % refers to the signal ratio;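 note: HeLa cells with beta-lactamase reporter driven by heat shock elements; series mostly up to about 63 µM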)
Procedure, shortened: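 Quantitative high-throughput format using an engineered HeLa line in which heat shock response elements drive beta-lactamase; after 5 h with compound, cells received a B/G FRET substrate and fluorescence was read.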

[10] = qHTS assay to identify small molecule agonists of the peroxisome proliferator-activated receptor delta (PPARd) signaling pathway - cell viability counter screen (AID 743211); note: nearly all actives have a fitted effect of over 55% in size
Procedure, shortened: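 qHTS cell viability: PPARd-bla HEK293H; 17 h cpd, 37C; CellTiter-Glo, luminescence at 30 min RT.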

[11] = target: Peroxisome proliferator-activated receptor delta (Homo sapiens) (UniProt Q03181); experiment: qHTS assay to identify small molecule agonists of the peroxisome proliferator-activated receptor delta (PPARd) signaling pathway (AID 743212; calls by dose curve)
Peroxisome proliferator-activated receptor delta (Homo sapiens), sequence (Q03181 whole entry, looked up): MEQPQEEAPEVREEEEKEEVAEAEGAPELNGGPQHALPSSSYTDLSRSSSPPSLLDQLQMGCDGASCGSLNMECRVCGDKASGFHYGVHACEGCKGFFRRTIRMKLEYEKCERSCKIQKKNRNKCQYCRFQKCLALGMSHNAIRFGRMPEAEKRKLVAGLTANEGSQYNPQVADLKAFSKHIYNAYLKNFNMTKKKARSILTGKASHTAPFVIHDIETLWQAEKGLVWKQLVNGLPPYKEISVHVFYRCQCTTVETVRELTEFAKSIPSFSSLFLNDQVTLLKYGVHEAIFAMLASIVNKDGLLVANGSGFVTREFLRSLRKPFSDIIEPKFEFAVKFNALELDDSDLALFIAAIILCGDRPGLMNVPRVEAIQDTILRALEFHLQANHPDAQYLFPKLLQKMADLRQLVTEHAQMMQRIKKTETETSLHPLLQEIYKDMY
Procedure, shortened: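 Quantitative high-throughput agonist screen in a HEK293H beta-lactamase reporter line under UAS control. Compounds in DMSO, at 37 C. Fluorescence read after 2 h with FRET substrate at room temperature.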

[12] = qHTS assay to identify small molecule antagonists of the peroxisome proliferator-activated receptor delta (PPARd) signaling pathway - cell viability counter screen (AID 743213); note: nearly all actives have a fitted effect of over 50% in size
Procedure, shortened: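 Agonist-stimulated (L165041, 300 nM final) HEK293H PPARd UAS-bla cells are exposed to compounds for 17 h at 37 C, and ATP-based luminescence (CellTiter-Glo) from the same wells reports cytotoxicity.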

[13] = target: Peroxisome proliferator-activated receptor delta (Homo sapiens) (UniProt Q03181); experiment: qHTS assay to identify small molecule antagonists of the peroxisome proliferator-activated receptor delta (PPARd) signaling pathway (AID 743215; active = well fitted inhibition curve with a large enough effect in the signal ratio in the repeat runs, not every such curve was filed as active; the % refers to the signal ratio; note: series mostly up to about 62 µM)
Procedure, shortened: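 PPARd UAS-bla HEK293H cells were pre-incubated 5 h at 37 C, then given test compounds in DMSO plus agonist L165041 (300 nM final). After 17 h at 37 C, beta-lactamase FRET substrate was added; fluorescence read after 2 h at room temperature.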

[14] = qHTS assay to identify small molecule agonists of the farnesoid-X-receptor (FXR) signaling pathway - cell viability counter screen (AID 743218); note: nearly all actives have a fitted effect of over 45% in size
Procedure, shortened: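 FXR-UAS-bla HEK 293T cells, plated 5 h at 37 C, were exposed to compounds for 16 h at 37 C. CellTiter-Glo was then added to the same wells as the bla readout; luminescence read after 30 min at room temperature.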

[15] = qHTS assay to identify small molecule antagonists of the farnesoid-X-receptor (FXR) signaling pathway - cell viability counter screen (AID 743221; active = well fitted cell-killing curve with a large enough effect in the repeat runs, not every such curve was filed as active; note: nearly all actives have a fitted effect of over 50% in size)
Procedure, shortened: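 After a 5 h settling period, FXR-bla HEK 293T cells receive compound and chenodeoxycholic acid (50 uM final) and incubate 16 h at 37 C; CellTiter-Glo luminescence, read after 30 min at room temperature, reports cell viability.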

[16] = target: Vitamin D3 receptor (Homo sapiens) (UniProt P11473); experiment: qHTS assay to identify small molecule antagonists of the vitamin D receptor (VDR) signaling pathway (AID 743223; active = well fitted inhibition curve with a large enough effect in the signal ratio in the repeat runs, not every such curve was filed as active; the % refers to the signal ratio)
Vitamin D3 receptor (Homo sapiens), sequence (P11473 whole entry, looked up): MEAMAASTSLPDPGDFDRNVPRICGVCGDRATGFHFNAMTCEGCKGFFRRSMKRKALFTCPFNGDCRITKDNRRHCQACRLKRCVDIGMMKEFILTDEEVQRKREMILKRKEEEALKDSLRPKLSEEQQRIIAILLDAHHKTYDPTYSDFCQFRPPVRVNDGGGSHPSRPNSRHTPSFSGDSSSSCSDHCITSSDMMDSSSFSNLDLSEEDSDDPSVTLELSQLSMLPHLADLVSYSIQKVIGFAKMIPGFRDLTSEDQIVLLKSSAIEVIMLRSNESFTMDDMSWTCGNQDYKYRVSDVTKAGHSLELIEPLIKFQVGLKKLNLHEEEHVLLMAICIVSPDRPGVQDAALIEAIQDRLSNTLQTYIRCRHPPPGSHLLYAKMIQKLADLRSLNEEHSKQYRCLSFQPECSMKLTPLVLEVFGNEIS
Procedure, shortened: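 Reporter line VDR-bla; stimulus 1alpha,25-(OH)2 vitamin D3, 3 nM final; compound co-addition, 16 h 37C/5% CO2; LiveBLAzer B/G substrate 2 h RT; fluorescence intensity.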

[17] = qHTS assay to identify small molecule agonists of the vitamin D receptor (VDR) signaling pathway - cell viability counter screen (AID 743224); note: series mostly up to about 63 µM; nearly all actives have a fitted effect of over 50% in size
Procedure, shortened: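 VDR-bla cells were preincubated 4 h at 37C/5% CO2, then exposed to compounds for 16 h. After the 2 h room-temperature bla FRET read, CellTiter-Glo was added to the same wells and luminescence read after 30 min.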

[18] = target: Vitamin D3 receptor (Homo sapiens) (UniProt P11473); experiment: qHTS assay to identify small molecule agonists of the vitamin D receptor (VDR) signaling pathway (AID 743222; calls by dose curve)
Procedure, shortened: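 VDR-bla cells were plated 4 h at 37C/5% CO2, then exposed to compounds in DMSO for 16 h. After LiveBLAzer B/G FRET substrate addition and 2 h at room temperature, beta-lactamase reporter fluorescence was read.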

[19] = target: Bile acid receptor (Homo sapiens) (UniProt Q96RI1); experiment: qHTS assay to identify small molecule antagonists of the farnesoid-X-receptor (FXR) signaling pathway (AID 743217; active = well fitted inhibition curve with a large enough effect in the signal ratio in the repeat runs, not every such curve was filed as active; the % refers to the signal ratio)
Bile acid receptor (Homo sapiens), sequence (Q96RI1 whole entry, looked up): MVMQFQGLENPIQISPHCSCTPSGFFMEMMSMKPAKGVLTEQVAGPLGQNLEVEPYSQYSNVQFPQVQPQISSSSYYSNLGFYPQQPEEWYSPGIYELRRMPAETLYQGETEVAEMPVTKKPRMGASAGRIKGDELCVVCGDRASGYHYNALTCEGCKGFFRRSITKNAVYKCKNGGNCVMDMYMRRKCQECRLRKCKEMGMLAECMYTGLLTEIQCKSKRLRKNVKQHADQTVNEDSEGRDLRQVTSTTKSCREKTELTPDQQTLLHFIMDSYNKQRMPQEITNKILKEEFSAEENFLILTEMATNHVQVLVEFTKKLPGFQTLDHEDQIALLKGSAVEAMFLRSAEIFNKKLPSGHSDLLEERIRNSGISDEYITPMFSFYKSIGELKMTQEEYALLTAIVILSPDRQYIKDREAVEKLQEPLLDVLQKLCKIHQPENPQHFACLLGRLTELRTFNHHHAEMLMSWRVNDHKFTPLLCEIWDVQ
Procedure, shortened: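 FXR-UAS-bla HEK 293T cells pre-incubated 5 h at 37 °C, then exposed to compounds with chenodeoxycholic acid (50 uM final) for 16 h at 37 °C. Beta-lactamase reporter read by LiveBLAzer B/G FRET substrate fluorescence after 2 h at room temperature.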

[20] = target: Bile acid receptor (Homo sapiens) (UniProt Q96RI1); experiment: qHTS assay to identify small molecule agonists of the farnesoid-X-receptor (FXR) signaling pathway (AID 743220; active = well fitted activation curve with a large enough effect in the signal ratio in the repeat runs, not every such curve was filed as active; the % refers to the signal ratio)
Procedure, shortened: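 Beta-lactamase reporter under UAS control in GeneBLAzer FXR HEK 293T cells (5000/well) measured with LiveBLAzer FRET substrate after 2 h at room temperature. Compound exposure lasted 16 h at 37C.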

Row | Structure (SMILES) | Potency [1] | Potency [2] | outcome [3] | Potency [4] | Potency [5] | Potency [6] | Potency [7] | Potency [8] | Potency [9] | Potency [10] | outcome [11] | Potency [12] | Potency [13] | Potency [14] | Potency [15] | outcome [16] | Potency [17] | outcome [18] | outcome [19] | Potency [20]
1 | CC(C)N(C)C | inactive | inactive | inactive | inactive | inactive | inactive | inactive | inactive | inactive | inactive | inactive | inactive | inactive | inactive | inactive | inactive | inactive |  |  | 
2 | Cc1cn([C@H]2C[C@H](F)[C@@H](CO)O2)c(=O)[nH]c1=O | inactive | inactive | inactive | inactive | inactive | inactive | inactive | inactive | inactive | inactive | inactive | inactive | inactive | inactive | inactive | inactive | inactive | inactive |  | 
3 | C1CCCCC1 | inactive | inactive | inactive | inactive | inactive | inactive | inactive | inactive | inactive |  | inactive | inactive | inactive | inactive |  |  | inactive |  | inactive | 
4 | CC(C)N=C=NC(C)C | inactive | inactive | inactive | inactive | inactive | inactive | inactive | inactive | inactive | inactive |  | inactive |  |  | inactive | inactive | inactive |  |  | 
5 | CC(=O)OCCC(C)CC(C)(C)C (stereo not drawn) | inactive | inactive | inactive | inactive | inactive | inactive | inactive | inactive | inactive | inactive | inactive | inactive | inactive |  | inactive | inactive |  | inactive | inactive | 
6 | Nc1nc2ccc(OC(F)(F)F)cc2s1 | 10.6 µM (active) | inactive | inactive | inactive | inactive | inactive | inactive | inactive | inactive | inactive | inactive |  | inactive |  | inactive | inactive | inactive | inactive |  | 
7 | O=C1CC[C@@H](C(=O)O)N1 | inactive | inactive | inactive | inactive | inactive | inactive | inactive | inactive | inactive | inactive | inactive | inactive | inactive | inactive | inactive | inactive | inactive | inactive |  | 
8 | CCCCCCCC(=O)OCCCCCC | inactive | inactive | inactive | inactive | inactive | inactive | inactive | inactive | inactive | inactive | inactive | inactive | inactive |  |  | inactive | inactive | inactive |  | inactive
9 | COc1cc(NC(C)CCCN)c2ncccc2c1 (stereo not drawn) | inactive | inactive | inactive | inactive | inactive | inactive | inactive | inactive | inactive | inactive | inactive |  | inactive | inactive |  | inactive | inactive | inactive |  | 
10 | CCC(C)(C)C(=O)O | inactive | inactive | inactive | inactive | inactive | inactive | inactive | inactive | inactive | inactive | inactive | inactive | inactive | inactive | inactive | inactive | inactive | inactive | inactive | 
11 | C=CC(=O)NC(C)C | inactive | inactive | inactive | inactive | inactive | inactive | inactive | inactive | inactive | inactive | inactive | inactive | inactive | inactive | inactive |  | inactive | inactive | inactive | 
12 | CCN(CC)C(=O)N1CCN(C)CC1 | inactive | inactive | inactive | inactive | inactive | inactive | inactive |  | inactive | inactive | inactive | inactive | inactive |  | inactive | inactive | inactive | inactive | inactive | 
13 | CC(C)C(=O)OCCOc1ccccc1 | inactive | inactive | inactive | inactive | inactive | inactive | inactive | inactive | inactive | inactive | inactive |  | inactive |  | inactive | inactive | inactive | inactive |  | 
14 | C[C@@H]1C[C@H]2[C@@H]3CCC4=CC(=O)C=C[C@]4(C)[C@@]3(F)[C@@H](O)C[C@]2(C)[C@@]1(O)C(=O)COP(=O)(O)O | inactive | inactive | inactive | inactive | inactive | inactive | inactive | inactive | inactive | inactive | inactive | inactive | inactive | inactive | inactive | inactive | inactive | inactive |  | 
15 | O=C(O)CCC(=O)c1ccc(-c2ccccc2)cc1 | inactive | inactive | inactive | inactive | inactive | inactive | inactive |  | inactive | inactive | inactive | inactive | inactive | inactive | inactive | inactive | inactive | inactive | inactive | inactive
16 | CC12CC3CC(C)(C1)CC(N)(C3)C2 | inactive | inactive | inactive | inactive | inactive | inactive | inactive | inactive | inactive | inactive |  | inactive |  | inactive | inactive |  | inactive | inactive |  | 
17 | COc1ccc(-n2nc(C(F)F)cc2-c2ccc(S(C)=O)cc2)cc1 (stereo not drawn) | inactive | inactive | inactive | inactive | inactive | inactive | inactive | inactive |  |  | inactive | inactive |  | inactive | inactive |  | inactive |  |  | 
